Measurements published in PubChem BioAssay AID1491 (National Center for Advancing Translational Sciences (NCATS), 2009).
Inconclusive results are not listed. A number with no mark means an inactive call. The source made the active and inactive calls. Calls follow the shape of the dose curve; as a rule, active = well fitted inhibition curve with a large enough effect in the main read-out, with a control signal flat; inconclusive = small, poorly fitted or top-dose-only effect, or a change in a side signal; inactive = flat fitted curve, though single readings scatter.

target: Neuropeptide S receptor (Homo sapiens) (UniProt Q6W5P4); experiment: Confirmation Concentration-Response Assay for Antagonists of the Neuropeptide S Receptor: cAMP Signal Transduction; conditions: CHO-NPSR cells, cAMP TR-FRET, antagonist mode; series mostly up to 22.3 µM; activity change, negative = inhibition: at the top concentration;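 as to activity change, negative = inhibition: 0% = DMSO with NPS and full inhibition = wells lacking NPS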
Excerpt: NIH Chemical Genomics Center [NCGC] NIH Molecular Libraries Probe Production centers Network [MLPCN] MLPCN Grant: X01-DA026210-01 Assay Submitter (PI): Heilig, Markus Alexander NCGC Assay Overview: Neuropeptide S receptor (NPSR), previously known as GPR154, is a recently de-orphanized G protein coupled receptor. Its endogenous ligand is the 20 amino acids peptide Neuropeptide S (NPS). […] NPS and its receptor are found in various tissues. Specifically they are highly expressed in brain areas that have been implicated in modulation of arousal, stress and anxiety. Central administration of NPS in mice produces an unusual profile of activity by inducing wakefulness and arousal, while at the same time suppressing anxiety. Therefore, NPSR may represent a novel drug target for the treatment of sleep and anxiety disorders. To identify NPSR antagonists, we developed a cell-based cAMP assay. NPS can stimulate the production of cAMP in Chinese hamster ovary cells stably expressing NPS receptor. This change in intracellular cAMP level can be detected by a homogeneous LANCE cAMP assay based on the TR-FRET (time resolved fluorescence resonance energy transfer) between a europium-labeled cAMP tracer complex and a cAMP-specific antibody labeled with Alexa Fluor 647. The europium-labeled cAMP tracer complex is formed by the tight interaction between Biotin-cAMP (b-cAMP) and streptavidin labeled with Europium-W8044 chelate (Eu-SA). Light pulse at 320 nm excites the europium of the cAMP tracer and the energy emitted is transferred to the Alexa molecule bound to the cAMP antibody, generating a TR-FRET signal at 665 nm. Residual energy from the europium will produce a light at 620 nm. The native unlabeled cAMP from cell lysates competes with the europium-cAMP tracer for antibody binding and reversely reduces the emission signal of Alexa by interrupting FRET between the two labeled molecules. Both emission signals from the FRET donor (620 nm) and the acceptor (665 nm) can be detected by a plate reader in the TRF mode. Expression of result in fluorescence ratio (665 nm/620 nm) helps to normalize differences due to cell density and reagent dispensing. This assay was successfully optimized to a 1536-well plate format. Select compounds from the primary screen (AID 1461) were chosen for confirmation based on potency, efficacy, SAR, and activity across other assays in PubChem and at NCGC. Other compounds are analogs of active compounds from the primary sceen.
NCGC Assay Protocol Summary: A Chinese hamster ovary (CHO) cell line stably expressing the NPS receptor (CHO-NPSR) was obtained from Dr. Heilig lab at NIAAA and maintained in F-12 Kaighn's media (Invitrogen, Carlsbad, CA, 21127) supplemented with 10 % FBS, 100 units/ml penicillin, 100 ug/ml streptomycin and 250 ug/ml geneticin at 37C, 5% CO2 in a humidified atmosphere. Before the assay, aliquots of cells were frozen and stored at -135C. The assay was performed in 1536-well format. Data are reported for both the ratio of the two emission wavelengths, and also for the component 'donor' channel, Em2=620. […] IC50 values were determined from concentration-response data modeled with the standard Hill equation. NPS 1536-well assay protocol: (1) Fresh or frozen CHO-NPSR cells were suspended in F-12 Kaighn's media supplemented with 10 % FBS, 100 units/ml penicillin and 100 ug/ml streptomycin. Cells were plated at 4 ul/well (1200 cells) to white, tissue culture treated 1536-well plates, and then cultured at 37C, 5 % CO2 for 16 to 30 hours. (2) Add 23 nl/well of compound in DMSO solution. The final titration for each compound was between 0.6 nM and 46 uM. (3) Add 1 ul of stimulation reagent (1X HBSS buffer, 5 mM HEPES, 0.1% BSA, 500 uM RO-201724 (Sigma-Aldrich, B8279), 1.5% Alexa 647-labeled anti-cAMP antibody (from Perkin Elmer), 100 nM NPS) (4) Incubation at 37C, 5 % CO2 for 60 min. (5) Add 1 ul/well detection reagent. […]
Potency is read from the fitted curve at half-maximal effect.

Chain of Neuropeptide S receptor (Homo sapiens) (Q6W5P4 whole entry, looked up): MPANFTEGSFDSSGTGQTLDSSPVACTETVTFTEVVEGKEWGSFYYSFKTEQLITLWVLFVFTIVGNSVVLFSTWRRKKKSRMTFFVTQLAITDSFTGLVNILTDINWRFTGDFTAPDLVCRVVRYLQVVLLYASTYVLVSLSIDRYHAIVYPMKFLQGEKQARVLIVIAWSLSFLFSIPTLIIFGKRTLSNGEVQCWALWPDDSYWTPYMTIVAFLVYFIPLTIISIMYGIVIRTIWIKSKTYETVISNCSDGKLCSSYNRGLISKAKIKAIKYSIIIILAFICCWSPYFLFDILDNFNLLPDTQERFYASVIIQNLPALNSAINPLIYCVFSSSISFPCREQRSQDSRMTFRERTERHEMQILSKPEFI

| SMILES | Potency | activity change, negative = inhibition |
| --- | --- | --- |
| COc1ccc(/C=C2\CCCC3C2=NN(C(=O)c2ccco2)C3c2ccc(OC)c(OC)c2)cc1OC (stereo not given) | inactive | – |
| COc1cc(/C=C2\SC(c3ccc(C)cc3)=NC2=O)cc(OC)c1O | 10 µM (active) | – |
| C=C1C(=O)C=C2CN(C(=O)c3ccccc3)[C@@](Cc3ccc(F)cc3)(C(=O)OC)[C@@H]12 | 3.98 µM (active) | – |
| CN(C)C(=S)N=Nc1[nH]c2ccccc2c1O | 10 µM (active) | – |
| N=c1c2c(ccn1CCCc1ccccc1)Oc1ccc3ccccc3c1C2c1ccccc1 (stereo not given) | 1.58 µM (active) | – |
| O=C(NCc1ccccc1)Nc1ncnc2c1C(c1ccccc1)c1c(ccc3ccccc13)O2 (stereo not given) | 2.24 µM (active) | – |
| Cc1nn(C)cc1/C=N/NC(=S)Nc1ccccc1 | – | -0.853% |
| CCCCCN1C=CC=C/C1=C\C=C(C#N)C#N | – | -10.9% |
| O=C1OC(c2ccccc2)(c2ccccc2)N2CCN(C(=O)NCc3ccc(F)cc3)CC12 (stereo not given) | 0.0251 µM (active) | – |
| O=C(c1ccccc1)N(C(=O)c1ccccc1)c1ncnc2c1C(c1ccccc1)c1c(ccc3ccccc13)O2 (stereo not given) | 3.16 µM (active) | – |
| Nc1ccc(-c2nc3c(Cl)cc(N)cc3[nH]2)cc1 | – | -9.8% |
| O=C(Nc1nccs1)C1CCCN1S(=O)(=O)c1ccc(Cl)cc1 (stereo not given) | – | 1.4% |
| COc1ccc(O)c(/C=N/Nc2nc(Nc3ccccc3)nc(-n3nc(C)cc3C)n2)c1 | – | -1.82% |
| O=C(CCc1ccccc1)Nc1ncnc2c1C(c1ccccc1)c1c(ccc3ccccc13)O2 (stereo not given) | 3.55 µM (active) | – |
| O=C(O)c1cccc(Nc2ncnc3ccccc23)c1 | – | 8.17% |
| CCc1ccc2oc(-c3cc(N)cc(C)c3O)nc2c1 | – | 14.2% |
| N=c1c2c(ncn1-c1ccccc1)Oc1ccc3ccccc3c1C2c1ccc2c(c1)OCCO2 (stereo not given) | 1.41 µM (active) | – |
| Cn1c(C(=O)NCCN2CCc3ccccc3C2)cc2c(=O)[nH]c3ccccc3c21 | – | 3.7% |
| O=c1cc(CNCCCO)c2ccccc2[nH]1 | – | 0.391% |
| COc1ccc2nc(NC(=S)N(C)C)sc2c1 | – | -7.19% |

| SMILES | Potency | activity change, negative = inhibition |
| --- | --- | --- |
| N#CC1=C(NC=NCc2ccccc2)Oc2ccc3ccccc3c2C1c1ccccc1 (stereo not given) | 1.58 µM (active) | – |
| COc1ccc(NC(=O)/C(Cl)=C(/Cl)S(=O)Cc2ccc(C)cc2)cn1 (stereo not given) | 2.24 µM (active) | – |
| CC1(C)O[C@@H]2C[C@H]3[C@@H]4C[C@H](F)C5=CC(=O)CC[C@]5(C)[C@H]4[C@@H](O)C[C@]3(C)[C@]2(C(=O)CO)O1 | – | -6.23% |
| O=C(Nc1ccc(Oc2c(F)c(F)c(F)c(F)c2F)cc1)OC1CCN2Cc3ccccc3N=C12 (stereo not given) | 11.2 µM (active) | – |
| COc1ccccc1-c1nnc(SC2CCc3ccccc3NC2=O)s1 (stereo not given) | – | -30% |
| CCOc1ccc(C2c3c(ncn(-c4ccccc4)c3=N)Oc3ccc4ccccc4c32)cc1OCC (stereo not given) | 2 µM (active) | – |
| CC(C)Cc1nc(N2CCN(C(=O)c3ccccc3)CC2)c(C#N)c2c1CCC2 | – | -10.7% |
| Cc1cc(C)n(-c2nc(NC(C)C)nc(NC(C)C)n2)n1 | – | -3.58% |
| CCCCNS(=O)(=O)c1ccc2nc(-c3cccnc3)cc(C(=O)NC(C)CC)c2c1 (stereo not given) | – | -6.53% |
| O=C(Nc1ncnc2c1C(c1ccccc1)c1c(ccc3ccccc13)O2)c1ccccc1 (stereo not given) | 6.31 µM (active) | – |
| Cc1ccc(S(=O)(=O)Nc2ccccc2CNc2c(C)n(C)n(-c3ccccc3)c2=O)cc1 | – | -20.6% |
| CCOc1ccccc1NC1=CC(=O)CC(c2ccccc2)C1 (stereo not given) | – | -1.81% |
| O=C(Nc1cc(=O)[nH]c2nc(-c3ccc(Cl)cc3)nn12)c1ccccc1 | 3.98 µM (active) | – |
| Cc1ccc(S(=O)(=O)Nc2cccc3ncccc23)s1 | – | -10.1% |
| COc1ccc(N2C3=C(CC4=C2CC(C)(C)CC4=O)C(=O)CC(C)(C)C3)cc1 | – | -0.478% |
| CCOC(=O)CCC(=O)Nc1ncnc2c1C(c1ccccc1)c1c(ccc3ccccc13)O2 (stereo not given) | 2 µM (active) | – |
| c1cncc(-c2nc(-c3ccco3)cs2)c1 | – | -9.66% |
| C/C(=N\Nc1ncc(Cl)cc1Cl)c1ccccn1 | 5.62 µM (active) | – |
| CC(=O)n1nc2nc(C)cc(C)c2c1N | – | 8.9% |
| CC(C)(C)OC(=O)Nc1ncnc2c1C(c1ccccc1)c1c(ccc3ccccc13)O2 (stereo not given) | 3.55 µM (active) | – |
